# Test results published in PMC5540273 (PLoS ONE, 2017).
# Several values for one entry are separate records, joined by “and”; a condition that tells them apart may be missing. Identical values can stand only once. Like-named read-outs stand apart in the source and are kept apart here.
# Assays:
# PAK1 = settings: concentration: 1 μM, replicates: in singlicate, n = 1
# PAK2 = settings: concentration: 1 μM, replicates: in singlicate, n = 1
# PAK3 = settings: concentration: 1 μM, replicates: in singlicate; n = 1
# PAK4 = settings: concentration: 1 μM, replicates: in singlicate; n = 1
# PAK6 = settings: concentration: 1 μM, replicates: in singlicate; n = 1
# PAK7 = settings: concentration: 1 μM, replicates: in singlicate, n = 1
# PCTK1 = tested on: T1, PCTK1; settings: concentration: 1 μM, replicates: in singlicate; n = 1
# T1 construct: gene CDK16
# PCTK2 = tested on: T2, PCTK2; settings: concentration: 1 μM, replicates: in singlicate, n = 1
# T2 construct: gene CDK17
# PCTK3 = tested on: T3, PCTK3; settings: concentration: 1 μM, replicates: in singlicate, n = 1
# T3 construct: gene CDK18
# PDGFRA = settings: concentration: 1 μM, replicates: in singlicate, n = 1
# PDGFRB = settings: concentration: 1 μM, replicates: in singlicate, n = 1
# PDPK1 = settings: concentration: 1 μM, replicates: in singlicate, n = 1
# PFTAIRE2 = settings: concentration: 1 μM, replicates: in singlicate, n = 1
# PFTK1 = tested on: T4, PFTK1; settings: concentration: 1 μM, replicates: in singlicate, n = 1
# T4 construct: gene CDK14
# PHKG1 = settings: concentration: 1 μM, replicates: in singlicate; n = 1
# PHKG2 = settings: concentration: 1 μM, replicates: in singlicate, n = 1
# PIK3C2B = settings: concentration: 1 μM, replicates: in singlicate, n = 1
# PIK3C2G = settings: concentration: 1 μM, replicates: in singlicate, n = 1
# PIK3CA = settings: concentration: 1 μM, replicates: in singlicate; n = 1
# PIK3CB = settings: concentration: 1 μM, replicates: in singlicate, n = 1
# 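Note: KINOMEscan kinase panel screen.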
structure (smiles),measurement,setting,value
Cl.O=S(=O)(c1cccc(F)c1)c1ccc(Nc2ncnc3cc(Br)sc23)cc1Cl [GSK306886],%Inh,PAK1,1%
same,%Inh,PAK2,0%
same,%Inh,PAK3,0%
same,%Inh,PAK4,1%
same,%Inh,PAK6,1%
same,%Inh,PAK7,9%
same,%Inh,PCTK1,4%
same,%Inh,PCTK2,10%
same,%Inh,PCTK3,11%
same,%Inh,PDGFRA,0%
same,%Inh,PDGFRB,46%
same,%Inh,PDPK1,0%
same,%Inh,PFTAIRE2,24%
same,%Inh,PFTK1,21%
same,%Inh,PHKG1,0%
same,%Inh,PHKG2,0%
same,%Inh,PIK3C2B,28%
same,%Inh,PIK3C2G,0%
same,%Inh,PIK3CA,0%
same,%Inh,PIK3CB,0%
CC(C)(C)OC(=O)NC1CCCN(c2cc(-c3ccc4c(N)n[nH]c4c3)nc(N)n2)C1 (centres unmarked) [GSK2286096],%Inh,PAK1,0%
same,%Inh,PAK2,1%
same,%Inh,PAK3,0%
same,%Inh,PAK4,0%
same,%Inh,PAK6,0%
same,%Inh,PAK7,0%
same,%Inh,PCTK1,4%
same,%Inh,PCTK2,6%
same,%Inh,PCTK3,17%
same,%Inh,PDGFRA,0%
same,%Inh,PDGFRB,14%
same,%Inh,PDPK1,84%
same,%Inh,PFTAIRE2,18%
same,%Inh,PFTK1,0%
same,%Inh,PHKG1,0%
same,%Inh,PHKG2,0%
same,%Inh,PIK3C2B,0%
same,%Inh,PIK3C2G,0%
same,%Inh,PIK3CA,0%
same,%Inh,PIK3CB,0%
COc1cc2c(Nc3cccc(NC(=O)c4ccccc4)c3)ncnc2cc1OCCCN1CCOCC1 [GSK223810],%Inh,PAK1,4%
same,%Inh,PAK2,0%
same,%Inh,PAK3,5%
same,%Inh,PAK4,0%
same,%Inh,PAK6,0%
same,%Inh,PAK7,0%
same,%Inh,PCTK1,0%
same,%Inh,PCTK2,0%
same,%Inh,PCTK3,22%
same,%Inh,PDGFRA,63%
same,%Inh,PDGFRB,85%
same,%Inh,PDPK1,100%
same,%Inh,PFTAIRE2,16%
same,%Inh,PFTK1,0%
same,%Inh,PHKG1,5%
same,%Inh,PHKG2,12%
same,%Inh,PIK3C2B,0%
same,%Inh,PIK3C2G,0%
same,%Inh,PIK3CA,0%
same,%Inh,PIK3CB,0%
COc1ccc(-c2nc3n(c2-c2ccncc2)CCC3)cc1 [SKF-104493],%Inh,PAK1; 1 µM,0% and 27%
same,%Inh,PAK2; 1 µM,23% and 10%
same,%Inh,PAK3,0%
same,%Inh,PAK4,0%
same,%Inh,PAK6,0%
same,%Inh,PAK7; 1 µM,0% and 15%
same,%Inh,PCTK1,0%
same,%Inh,PCTK2; 1 µM,3% and 0%
same,%Inh,PCTK3; 1 µM,0% and 28%
same,%Inh,PDGFRA; 1 µM,25% and 3%
same,%Inh,PDGFRB; 1 µM,5% and 23%
same,%Inh,PDPK1; 1 µM,21% and 0%
same,%Inh,PFTAIRE2; 1 µM,29% and 9%
same,%Inh,PFTK1; 1 µM,0% and 34%
same,%Inh,PHKG1,0%
same,%Inh,PHKG2; 1 µM,0% and 20%
same,%Inh,PIK3C2B; 1 µM,13% and 0%
same,%Inh,PIK3C2G; 1 µM,19% and 0%
same,%Inh,PIK3CA,0%
same,%Inh,PIK3CB; 1 µM,19% and 0%
Cc1cccc(-c2nc(Nc3ccc4[nH]nnc4c3)c3ccccc3n2)n1 [GW867587],%Inh,PAK1,9%
same,%Inh,PAK2,41%
same,%Inh,PAK3,0%
same,%Inh,PAK4,0%
same,%Inh,PAK6,0%
same,%Inh,PAK7,0%
same,%Inh,PCTK1,0%
same,%Inh,PCTK2,0%
same,%Inh,PCTK3,0%
same,%Inh,PDGFRA,0%
same,%Inh,PDGFRB,0%
same,%Inh,PDPK1,0%
same,%Inh,PFTAIRE2,0%
same,%Inh,PFTK1,0%
same,%Inh,PHKG1,0%
same,%Inh,PHKG2,0%
same,%Inh,PIK3C2B,0%
same,%Inh,PIK3C2G,0%
same,%Inh,PIK3CA,0%
same,%Inh,PIK3CB,0%
Clc1cccc(-c2nc(Nc3ccncc3)c3ccccc3n2)c1 [GW873004],%Inh,PAK1,0%
same,%Inh,PAK2,0%
same,%Inh,PAK3,37%
same,%Inh,PAK4,16%
same,%Inh,PAK6,0%
same,%Inh,PAK7,0%
same,%Inh,PCTK1,0%
same,%Inh,PCTK2,0%
same,%Inh,PCTK3,0%
same,%Inh,PDGFRA,0%
same,%Inh,PDGFRB,12%
same,%Inh,PDPK1,4%
same,%Inh,PFTAIRE2,0%
same,%Inh,PFTK1,0%
same,%Inh,PHKG1,0%
same,%Inh,PHKG2,0%
same,%Inh,PIK3C2B,0%
same,%Inh,PIK3C2G,0%
same,%Inh,PIK3CA,0%
same,%Inh,PIK3CB,0%
NC(=O)c1sc(-n2cnc3ccccc32)cc1OCc1ccccc1F [GSK1024306],%Inh,PAK1,14%
same,%Inh,PAK2,16%
same,%Inh,PAK3,0%
same,%Inh,PAK4,0%
same,%Inh,PAK6,0%
same,%Inh,PAK7,4%
same,%Inh,PCTK1,0%
same,%Inh,PCTK2,0%
same,%Inh,PCTK3,1%
same,%Inh,PDGFRA,0%
same,%Inh,PDGFRB,2%
same,%Inh,PDPK1,19%
same,%Inh,PFTAIRE2,7%
same,%Inh,PFTK1,6%
same,%Inh,PHKG1,0%
same,%Inh,PHKG2,0%
same,%Inh,PIK3C2B,0%
same,%Inh,PIK3C2G,0%
same,%Inh,PIK3CA,0%
same,%Inh,PIK3CB,0%
CSc1nn2c(=O)cc(N3CCOCC3)nc2n1Cc1cccc(Cl)c1Cl [GSK2347225],%Inh,PAK1,13%
same,%Inh,PAK2,13%
same,%Inh,PAK3,15%
same,%Inh,PAK4,0%
same,%Inh,PAK6,0%
same,%Inh,PAK7,26%
same,%Inh,PCTK1,15%
same,%Inh,PCTK2,0%
same,%Inh,PCTK3,0%
same,%Inh,PDGFRA,0%
same,%Inh,PDGFRB,24%
same,%Inh,PDPK1,0%
same,%Inh,PFTAIRE2,45%
same,%Inh,PFTK1,20%
same,%Inh,PHKG1,0%
same,%Inh,PHKG2,0%
same,%Inh,PIK3C2B,80%
same,%Inh,PIK3C2G,33%
same,%Inh,PIK3CA,15%
same,%Inh,PIK3CB,100%
CN1CCC(n2cnc(-c3ccc(F)cc3)c2-c2ccnc(NC3CCNCC3)n2)CC1 [SB-229482],%Inh,PAK1,0%
same,%Inh,PAK2,14%
same,%Inh,PAK3,13%
same,%Inh,PAK4,8%
same,%Inh,PAK6,11%
same,%Inh,PAK7,10%
same,%Inh,PCTK1,0%
same,%Inh,PCTK2,0%
same,%Inh,PCTK3,10%
same,%Inh,PDGFRA,11%
same,%Inh,PDGFRB,29%
same,%Inh,PDPK1,0%
same,%Inh,PFTAIRE2,17%
same,%Inh,PFTK1,0%
same,%Inh,PHKG1,0%
same,%Inh,PHKG2,16%
same,%Inh,PIK3C2B,0%
same,%Inh,PIK3C2G,0%
same,%Inh,PIK3CA,0%
same,%Inh,PIK3CB,37%
Fc1ccc(-c2ncn(CCCNCc3ccccc3)c2-c2ccncc2)cc1,%Inh,PAK1,30%
same,%Inh,PAK2,25%
same,%Inh,PAK3,0%
same,%Inh,PAK4,11%
same,%Inh,PAK6,11%
same,%Inh,PAK7,14%
same,%Inh,PCTK1,7%
same,%Inh,PCTK2,0%
same,%Inh,PCTK3,8%
same,%Inh,PDGFRA,0%
same,%Inh,PDGFRB,24%
same,%Inh,PDPK1,6%
same,%Inh,PFTAIRE2,0%
same,%Inh,PFTK1,0%
same,%Inh,PHKG1,0%
same,%Inh,PHKG2,16%
same,%Inh,PIK3C2B,1%
same,%Inh,PIK3C2G,31%
same,%Inh,PIK3CA,3%
same,%Inh,PIK3CB,0%
